Screens from PubChem BioAssay.
NALP1 inh – NALP1 inflammasome inhibitors in reconstituted yeast, colorimetric, S. cerevisiae, triplicate retest; S. cerevisiae NALP1/ASC/caspase-1 growth, X-gal OD620, 72 h; inhibition, % at 10 µM; 280,000 tested, 0.61% active; in the data active = inhibition mostly above about 24%, no sharp cut-off; inactive = mostly below about 32%
tim10-1 inh – growth inhibitors of tim10-1 mutant yeast, primary screen, luminescence, uHTS; S. cerevisiae tim10-1 ts strain growth, BacTiter-Glo, 24 h; inhibition, % at 20 µM; 330,000 tested, 2.2% active; AID 463190, 2010;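 active = inhibition of at least 40%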;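 note: mutant grown at 25 °C; 0% = DMSO wells with yeast and 100% = wells holding no yeast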
TIM10 inh – growth inhibitors of isogenic TIM10 control yeast, primary screen, counter-screen for tim10-1 yeast inhibitor project, luminescence, uHTS; AID 463195, 2010; S. cerevisiae TIM10 strain growth, BacTiter-Glo luminescence, 24 h; inhibition, % at 10 µM; 330,000 tested, 1.4% active;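 active = inhibition of 40% or more at the single tested concentration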;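 note: wild-type TIM10 isogenic control strain grown at permissive 25 °C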
SKKanGAS inh – S. pyogenes SKKanGAS growth inhibitors in kanamycin, primary screen, streptokinase expression inhibitor project, SKKanGAS strain, BacTiter-Glo luminescence; 6 h; inhibition, % at 7.5 µM; 300,000 tested, 1.3% active; AID 1662, 2009;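 active = mean replicate score, as percent of positive control median, at least 50; inconclusive = mean below 50 but one replicate at or above 50; inactive = mean and every replicate below 50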;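 note: strain carries kanamycin resistance gene driven by streptokinase promoter and grows in 40 µg/ml kanamycin; loss of luminescence reflects streptokinase promoter inhibition or plain growth inhibition; 0% = median of DMSO wells and 100% = positive control at its reference dose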
NALP3 yeast inh – NALP3 inflammasome inhibitors in reconstituted yeast, primary screen, luminescence, uHTS; 330,000 tested, 0.39% active; Yeast reconstituted NLRP3/ASC/caspase-1, beta-gal luminescence, 24 h; inhibition, % at 10 µM; AID 2825, 2010;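 active = inhibition of 50% or more; inactive = inhibition below 50%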;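 note: plate controls were induced DMSO wells for no effect and uninduced yeast grown without galactose for full effect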
tim23-1 inh – growth inhibitors of tim23-1 mutant yeast, primary screen, luminescence, uHTS. S. cerevisiae tim23-1 growth, BacTiter-Glo luminescence, 24 h. inhibition, % at 20 µM. 330,000 tested, 1.3% active;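 active = growth inhibition of the mutant yeast at or above 50%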;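 note: temperature-sensitive mutant grown at 25 °C; plate controls were DMSO-treated mutant yeast for no effect and medium wells lacking yeast for full effect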
tim10-1 confirm – growth inhibitors of tim10-1 mutant yeast, confirmation, single concentration, luminescence, S. cerevisiae | shares compounds with tim10-1 inh | S. cerevisiae tim10-1 ts strain growth, BacTiter-Glo, 24 h | inhibition, % at 20 µM | 7,400 tested, 56% active;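 active = inhibition of yeast growth at or above a set limit in either of two repeat tests at 20 µM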;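 note: tim10-1 mutant grown at permissive 25 °C to find synthetic lethal compounds; 0% = DMSO yeast wells and 100% = medium wells without yeast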
TIM10 conf – growth inhibitors of wild-type TIM10 yeast, confirmation, counter-screen for tim10-1 synthetic lethality project, single concentration, luminescence, S. cerevisiae | shares compounds with TIM10 inh | inhibition, % at 10 µM | S. cerevisiae tim10 strain growth, BacTiter-Glo luminescence, 24 h | 4,600 tested, 63% active;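 active = inhibition of yeast growth at or above a set limit in either of two replicates at 10 µM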;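 note: this counterscreen used the strain with wild-type TIM10; 0% = yeast with DMSO and 100% = medium wells lacking yeast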
tim23-1 conf – tim23-1 mutant yeast growth inhibitors, confirmation, luminescence, single concentration | shares compounds with tim23-1 inh | S. cerevisiae tim23-1 growth, BacTiter-Glo luminescence, 24 h | inhibition, % at 20 µM | 4,400 tested, 83% active;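 active = inhibition above about 39% in either of two replicate wells at 20 µM, limit read from the data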;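 note: temperature-sensitive tim23-1 mutant grown at 25 °C; 0% = DMSO wells with yeast and 100% = medium wells without yeast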
An asterisk follows results filed as active; ? = inconclusive; nt = no result given. This is a sample that favours compounds with a hit; in the whole collection about 4.9% have one here.

SMILES | NALP1 inh | tim10-1 inh | TIM10 inh | SKKanGAS inh | NALP3 yeast inh | tim23-1 inh | tim10-1 confirm | TIM10 conf | tim23-1 conf
C=C(C)C(=O)OC1(C(F)(F)F)Oc2cc(C)ccc2NC1=O (configuration not stated) | 9.5 | 55.9* | 47.7* | -4.6 | 13.1 | 65.8* | 52.2* | 41.4* | 77.8*
Cc1ccccc1OCCN1C(=O)C(=O)c2cccc(C)c21 | 35.1 | 44.9* | 22.8 | 0.7 | 19.5 | 60.3* | 25.5 | nt | 33.2
O=C1CC(=Nc2ccccc2)NN1c1ccccc1 | 1.5 | 55.1* | 49.1* | 18.4 | 10.1 | 58.5* | 45.2* | 44.0* | 75.8*
COc1ccc(-c2cc(N)n(S(=O)(=O)c3c(F)c(F)c(F)c(F)c3F)n2)cc1OC | -27.1 | 67.7* | 74.8* | 29.4 | -29.0 | 70.3* | 75.2* | 73.7* | -23.1
CC1(C)C[C@H](O)[C@]2(CO)CC[C@]3(C)C(=CCC4[C@@]5(C)CC[C@H](O)C(C)(C)C5CC[C@]43C)[C@@H]2C1 (some centres not stated) | nt | -18.5 | -6.2 | nt | 40.6 | -1.2 | nt | nt | nt
O=C(NCc1ccccc1F)c1ccc2c(c1)OCCO2 | 2.7 | -6.0 | -11.2 | 5.4 | 17.0 | -6.5 | nt | nt | nt
COc1cccc(NC(=S)NN=C2CCCCCC2)c1 | -12.5 | 44.9* | 41.0* | 51.9* | 18.8 | 34.5 | 36.5* | 30.8 | nt
Cc1c(C)n(CC(O)CN2C(=O)c3ccccc3S2(=O)=O)c2ccccc12 (configuration not stated) | -5.1 | 65.6* | 42.7* | 8.6 | -3.4 | 74.3* | 64.8* | 49.0* | 88.8*
COc1ccc(CCn2c(-c3ccc(F)cc3)nc3c(c(=O)c4ccccc4n3C)c2=O)cc1OC | 26.8 | -4.4 | 7.3 | 10.7 | 27.2 | 9.5 | nt | nt | nt
O=[N+]([O-])c1cc(-c2ncccn2)c([N+](=O)[O-])s1 | 28.6 | 88.2* | 91.0* | 1.2 | 38.3 | 51.1* | 83.7* | 98.7* | 91.5*
COc1cccc(/C=N/NC(=O)C[n+]2ccccc2)c1O | 35.7 | 14.7 | 21.1 | -4.0 | 9.0 | 4.0 | nt | nt | nt
CC(=O)Nc1ccc(C(=O)Nc2nc(-c3ccccn3)cs2)cc1 | -19.3 | -0.5 | -7.9 | 5.7 | 1.2 | 7.8 | nt | nt | nt
COc1ccc(CCNCC(O)COc2cccc(C(C)=O)c2)cc1OC (configuration not stated) | 17.8 | 23.1 | -3.1 | 1.8 | 7.6 | 15.1 | nt | nt | nt
COc1ccc(NC(=S)NC(C)c2ccncc2)cc1OC (configuration not stated) | 4.9 | -9.5 | -14.3 | 1.9 | 6.2 | -4.9 | nt | nt | nt
CCOc1cccc(NC(=O)/C(C#N)=C/c2cccnc2)c1 | nt | 51.8* | 41.6* | -9.7 | 0.4 | 78.9* | 55.3* | 56.3* | 76.8*
Cc1c(C(=O)Nc2cccnc2Cl)oc2ccccc12 | 16.1 | 1.9 | -0.9 | 0.2 | 14.6 | -6.5 | nt | nt | nt
OC(c1cccc(Cl)c1)c1nccc2ccccc12 (configuration not stated) | -2.4 | 3.5 | -4.2 | 7.1 | 10.7 | 12.2 | nt | nt | nt
COc1ccc(C(=O)c2c(-c3ccsc3)oc3ccc(-c4ccc(OC)cc4)cc23)cc1 | nt | 2.3 | -1.8 | -9.3 | 24.1 | 15.3 | nt | nt | nt
O=C(N/N=C/c1ccc([N+](=O)[O-])o1)c1cc2c(ccc3ccccc32)o1 | 4.7 | nt | nt | nt | nt | nt | nt | nt | nt
O=c1c(-c2ccccc2)c[nH]n1-c1cccc([N+](=O)[O-])c1 | 6.0 | -17.0 | 0.1 | 11.8 | 3.4 | -0.5 | nt | nt | nt
CN(C)/N=C/C=C1\CC/C(=C\c2ccc(F)c(F)c2)C1=O | nt | 13.5 | 21.2 | -0.2 | 14.9 | 15.9 | nt | nt | nt
Cn1c(=O)c2c(nc(CN3CCN(Cc4ccccc4)CC3)n2Cc2cccc(Cl)c2)n(C)c1=O | nt | 17.6 | 9.4 | -3.8 | 27.5 | 17.2 | nt | nt | nt
CS(=O)c1nc(-c2ccc(Br)cc2)cc(-c2ccccc2)c1C#N (configuration not stated) | 2.4 | 40.8* | 20.2 | -0.7 | 16.2 | 67.6* | 45.6* | nt | 59.7*
Cc1ccc(NC(=O)c2cc(=O)n(Cc3ccccc3)c(=O)[nH]2)cc1C | 4.0 | -4.9 | -4.8 | 4.4 | 7.5 | 7.4 | nt | nt | nt
CC1=NN(Cc2ccccc2)C(=O)/C1=C\c1ccc(N(C)C)cc1 | nt | 21.4 | 19.9 | -2.6 | 3.5 | 21.0 | nt | nt | nt
SMILES | NALP1 inh | tim10-1 inh | TIM10 inh | SKKanGAS inh | NALP3 yeast inh | tim23-1 inh | tim10-1 confirm | TIM10 conf | tim23-1 conf
COc1ccc(-c2cc(C(=O)N3CCN(c4ncccn4)CC3)c3ccccc3n2)c(OC)c1 | 43.5 | 65.5* | 59.3* | 8.0 | 24.0 | 51.4* | 51.7* | 6.9 | 13.2
O=C(/C=C/c1ccco1)Nc1ccccc1N1CCCCC1 | 23.7 | 60.9* | 53.7* | -4.1 | -3.9 | 41.4 | 57.8* | 50.5* | nt
Cc1[nH]n(-c2ccccc2)c(=O)c1C(C[N+](=O)[O-])c1ccc(Br)cc1 (configuration not stated) | 64.6* | 60.1* | 49.5* | 9.1 | 36.5 | 89.1* | 57.2* | 68.8* | 84.3*
O=C1NC(=Nc2ccccc2Cl)S/C1=C\c1cccc([N+](=O)[O-])c1O | 9.6 | 30.5 | 13.5 | 27.6 | 5.2 | 34.1 | nt | nt | nt
COc1ccc(-c2nnc3sc(-c4ccco4)nn23)cc1OC | 7.5 | -2.0 | -19.1 | -2.6 | 13.7 | -23.9 | nt | nt | nt
O=C1/C(=C\c2ccncc2)CCc2ccccc21 | nt | 64.7* | 59.8* | 36.1 | 21.3 | 72.3* | 61.8* | 62.0* | 39.0
COc1cccc(C(=O)NC(=S)Nc2ccccc2N2CCOCC2)c1 | 16.2 | 44.1* | 39.2 | 38.6 | 18.3 | 53.3* | 30.1* | nt | 45.7*
COc1ccccc1CNC(=O)CNC(=O)c1ccc(Br)o1 | 11.3 | -6.8 | -6.2 | -1.2 | 14.0 | -12.0 | nt | nt | nt
Cc1cc(C)c2cc(C=O)c(Cl)nc2c1 | -4.9 | 45.1* | 51.0* | nt | 16.9 | 67.3* | 39.6* | 31.8* | 77.8*
CCOC(=O)c1ccc(NC(=O)Nc2ncc(Cl)cc2Cl)cc1 | nt | 70.1* | 76.1* | 8.8 | 14.0 | 56.3* | 77.5* | 76.4* | 68.7*
Cc1ccc(/C(N)=N/OC(=O)CCCc2ccccc2)cc1 | 24.2 | 53.9* | 59.5* | 1.3 | 1.3 | 69.6* | 49.2* | 63.2* | 66.5*
